Data on 4 targets can be found in the supplement of paper PMC6411743.

± gives the standard deviation of the averaged measurements. About 6,500 targets were measured; listed, in parts, are those with the largest changes and a random draw of the rest.

Compound in the assay: Nc1ncnc2c1ncn2[C@@H]1O[C@H](COP(=O)(O)OP(=O)(O)OP(=O)(O)O)[C@@H](O)[C@H]1O [adenosine triphosphate]
The assay is described as follows: NP40-soluble protein abundance relative to vehicle (solubility fold change) (ratio); higher = more soluble protein in presence of ATP. The procedure, abridged:
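Each value is a fold change relative to the detergent-processed vehicle, calculated per replicate from vsn-normalised intensities. Jurkat crude lysate received eight concentrations (0.1 to 10 mM) for 10 min at room temperature and 3 min at 37 °C, then was solubilised in 0.8% NP40 with benzonase (60 min, 4 °C). The ultracentrifuged supernatant was TMT-labelled and run by LC-MS/MS in three independent experiments.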

Chain of UniProt Q96HS1 (Q96HS1 whole entry): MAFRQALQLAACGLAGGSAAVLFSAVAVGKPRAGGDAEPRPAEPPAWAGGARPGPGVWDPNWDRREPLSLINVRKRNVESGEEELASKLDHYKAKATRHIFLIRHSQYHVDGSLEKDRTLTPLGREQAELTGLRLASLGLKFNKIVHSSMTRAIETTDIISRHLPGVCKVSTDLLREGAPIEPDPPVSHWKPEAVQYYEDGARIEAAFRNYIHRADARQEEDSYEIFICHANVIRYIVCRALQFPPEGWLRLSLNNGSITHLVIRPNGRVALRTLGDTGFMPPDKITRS
Chain of UniProt Q9NQ29 (Q9NQ29 whole entry): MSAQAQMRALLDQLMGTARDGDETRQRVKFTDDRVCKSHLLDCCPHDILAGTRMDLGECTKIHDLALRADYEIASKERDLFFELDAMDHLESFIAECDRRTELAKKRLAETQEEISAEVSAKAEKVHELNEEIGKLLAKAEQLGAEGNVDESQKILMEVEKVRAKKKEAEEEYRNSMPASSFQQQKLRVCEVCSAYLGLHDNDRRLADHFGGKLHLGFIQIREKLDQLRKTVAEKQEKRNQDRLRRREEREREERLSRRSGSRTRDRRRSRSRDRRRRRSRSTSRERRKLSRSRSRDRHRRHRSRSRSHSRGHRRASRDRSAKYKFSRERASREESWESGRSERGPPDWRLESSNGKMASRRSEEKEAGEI
Chain of UniProt Q9BS26 (Q9BS26 whole entry): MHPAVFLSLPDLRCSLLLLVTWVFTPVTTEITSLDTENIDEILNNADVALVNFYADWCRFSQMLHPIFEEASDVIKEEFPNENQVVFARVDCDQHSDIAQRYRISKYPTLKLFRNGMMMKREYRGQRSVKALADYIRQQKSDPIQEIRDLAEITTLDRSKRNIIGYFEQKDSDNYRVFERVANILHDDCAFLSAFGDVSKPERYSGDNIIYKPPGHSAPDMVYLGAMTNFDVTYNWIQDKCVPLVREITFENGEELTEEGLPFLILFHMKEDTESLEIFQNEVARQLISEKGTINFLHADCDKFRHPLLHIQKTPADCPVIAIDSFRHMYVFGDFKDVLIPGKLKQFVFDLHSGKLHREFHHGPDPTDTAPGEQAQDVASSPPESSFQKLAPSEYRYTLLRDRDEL
Chain of UniProt Q9UEY8 (Q9UEY8 whole entry): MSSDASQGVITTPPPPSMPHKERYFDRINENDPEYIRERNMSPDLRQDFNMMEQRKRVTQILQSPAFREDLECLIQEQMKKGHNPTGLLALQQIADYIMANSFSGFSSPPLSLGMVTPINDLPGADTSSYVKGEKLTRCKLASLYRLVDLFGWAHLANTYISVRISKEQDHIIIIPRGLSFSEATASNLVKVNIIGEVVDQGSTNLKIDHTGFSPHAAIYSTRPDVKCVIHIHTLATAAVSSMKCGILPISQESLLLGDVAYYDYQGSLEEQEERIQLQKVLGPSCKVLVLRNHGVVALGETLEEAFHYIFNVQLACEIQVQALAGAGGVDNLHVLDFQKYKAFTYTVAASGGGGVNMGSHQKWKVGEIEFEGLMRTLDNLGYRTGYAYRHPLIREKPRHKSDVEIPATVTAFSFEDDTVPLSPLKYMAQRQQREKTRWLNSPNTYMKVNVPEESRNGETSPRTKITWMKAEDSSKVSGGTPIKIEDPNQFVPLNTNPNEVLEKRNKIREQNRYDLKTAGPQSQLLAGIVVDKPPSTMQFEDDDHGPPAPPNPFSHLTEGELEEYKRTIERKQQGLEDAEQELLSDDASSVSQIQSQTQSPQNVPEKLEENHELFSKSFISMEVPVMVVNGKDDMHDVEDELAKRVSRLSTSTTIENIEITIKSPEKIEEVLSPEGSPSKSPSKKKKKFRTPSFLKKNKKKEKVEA

As for LUC7L (UniProt Q9NQ29), the NP40-soluble protein abundance was 2.7 ± 0.14 (concentration: 1mM); 2.9 ± 0.11 (concentration: 2mM); 2.86 ± 0.17 (concentration: 4mM); 3.28 ± 0.17 (concentration: 6mM); 2.93 ± 0.17 (concentration: 8mM); 3.11 ± 0.15 (concentration: 10mM).

Take UniProt Q9UEY8|Q9UEY8-2: the NP40-soluble protein abundance runs as follows: (concentration: 1mM) 1.01 ± 0.019; (concentration: 2mM) 1.02 ± 0.018; (concentration: 4mM) 1.01 ± 0.014; (concentration: 6mM) 1.02 ± 0.035; (concentration: 8mM) 0.99 ± 0.023; (concentration: 10mM) 1.004 ± 0.0086.

For the target PGAM5 (UniProt Q96HS1), the NP40-soluble protein abundance is, setting by setting: (concentration: 1mM) 1.1 ± 0.037; (concentration: 2mM) 1.14 ± 0.083; (concentration: 4mM) 1.3 ± 0.06; (concentration: 6mM) 1.48 ± 0.16; (concentration: 8mM) 1.64 ± 0.089; (concentration: 10mM) 1.72 ± 0.11.

UniProt Q9BS26: the NP40-soluble protein abundance by setting is: (concentration: 1mM) 0.982 ± 0.043; (concentration: 2mM) 0.956 ± 0.035; (concentration: 4mM) 0.943 ± 0.057; (concentration: 6mM) 0.945 ± 0.067; (concentration: 8mM) 0.952 ± 0.06; (concentration: 10mM) 0.941 ± 0.054.
